From PubChem BioAssay
SRC1 TRFRET art – TR-FRET detection interference compounds, primary screen, artefact control for PPARgamma SRC-1 recruitment agonists, biochemical, TR-FRET emission ratio; TR-FRET ratio at 8 µM; AID 1051, 2008; 99,000 compounds, 0.34% hits; TR-FRET detection artefact counter-screen; hits give high values; in the data active means TR-FRET ratio above about 2300
PPARg SRC-1 ag – PPARgamma agonists recruiting SRC-1 coactivator, primary screen, biochemical; activation, % at 8 µM; 200,000 compounds, 0.41% hits; AID 631, 2007; PPARgamma-SRC-1 coactivator recruitment biochemical assay; Peroxisome proliferator-activated receptor gamma (Homo sapiens), P37231; in the data active means activation above about 19%;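 further: 0% = DMSO and 100% = reference agonist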
PPARg SRC3 recr – PPARgamma agonists recruiting SRC-3 coactivator, primary screen, biochemical. 200,000 compounds, 0.26% hits. Peroxisome proliferator-activated receptor gamma (Homo sapiens), P37231. biochemical PPARgamma/SRC-3 coactivator recruitment assay. activation, % at 8 µM. AID 731, 2007; in the data active means activation above about 23%;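 further: 0% = DMSO and 100% = reference agonist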
SRC3 TRFRET art – TR-FRET detection interference compounds, artefact control for PPARgamma SRC-3 recruitment agonists, biochemical, TR-FRET ratio. 99,000 compounds, 0.39% hits. TR-FRET artefact counter-screen, PPARgamma/SRC-3 format; hits give high values. AID 1048, 2008. TR-FRET ratio at 8 µM; in the data active means TR-FRET ratio above about 2000
TR-FRET SRC-2 ct – TR-FRET signal artefacts, primary screen, artefact control for PPARgamma SRC-2 agonist project, biochemical | 200,000 compounds, 0.4% hits | TR-FRET ratio at 8 µM | TR-FRET artefact counter-screen; hits give high values | AID 1049, 2008; in the data active means TR-FRET ratio above about 2000
PPARg SRC-2 ag – agonists of PPARg-SRC-2 recruitment, primary screen, biochemical, HTS | Peroxisome proliferator-activated receptor gamma (Homo sapiens), P37231 | PPARgamma LBD-SRC-2 recruitment | activation, % at 8 µM | 200,000 compounds, 0.34% hits;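 further: 0% = vehicle and 100% = reference agonist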
PPARg SRC2 ag – agonists of PPARgamma SRC-2 coactivator recruitment, confirmation, biochemical, HTS | biochemical SRC-2 recruitment by PPARgamma | 790 compounds, 52% hits | shares compounds with PPARg SRC3 recr | activation, % at 8 µM;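 further: 0% = vehicle alone and 100% = reference agonist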
PPARg SRC1 ag – PPARgamma agonists recruiting SRC-1 coactivator, confirmation, biochemical. shares compounds with PPARg SRC3 recr. PPARgamma–SRC-1 coactivator recruitment biochemical assay. activation, % at 8 µM. 790 compounds, 43% hits. AID 1300, 2008; in the data active means activation above about 20%;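 further: 0% = vehicle wells and 100% = reference agonist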
PPARg SRC3 ag – PPARgamma-driven SRC-3 coactivator recruitment agonists, confirmation, biochemical | biochemical PPARgamma-SRC-3 coactivator recruitment, agonist mode | 790 compounds, 29% hits | AID 1301, 2008 | shares compounds with PPARg SRC3 recr | activation, % at 8 µM; in the data active means activation above about 24%;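 further: 0% = vehicle wells and 100% = reference agonist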
* = called active by the depositor; · = no result shown. Compounds with a hit are over-represented: about 0.9% of the library has one in this group of screens. Unless noted, no stated cut-off is given here; in the data, active means activation above about 22%; inactive means the rest.

SMILES | SRC1 TRFRET art | PPARg SRC-1 ag | PPARg SRC3 recr | SRC3 TRFRET art | TR-FRET SRC-2 ct | PPARg SRC-2 ag | PPARg SRC2 ag | PPARg SRC1 ag | PPARg SRC3 ag
CCOc1ccccc1-c1n[nH]c(=S)o1 | · | 28* | 50* | · | 2292* | 39* | 43* | 30* | 28*
CCOCCCNC(=O)/C(C#N)=C/c1cc(OC)c(O)c([N+](=O)[O-])c1 | 1839 | 6 | -3 | 1814 | 1780 | 8 | · | · | ·
CC(C)(C)NC(=O)C(=O)NNC(=O)COc1ccc(Br)cc1 | 1602 | 7 | 1 | 1653 | 1593 | 3 | · | · | ·
O=C(Nc1ccccc1F)Nc1cc(S(=O)(=O)N2CCOCC2)ccc1N1CCCC1 | 1664 | 7 | -2 | 1572 | 1691 | 9 | · | · | ·
Cc1cccc(Nc2nc(-c3ccccc3)c(C(=O)Nc3cccnc3)s2)c1 | 3448* | 29* | 27* | 3117* | 2484* | 38* | 57* | 44* | 38*
COC(=O)c1cc2c(C)cc3ccc(C)cn3c-2c1C(=O)OC | · | 26* | 47* | · | 2394* | 41* | 12 | 9 | 5
CCCCC(=O)NC(NC(=S)N1CCCCCC1)C(Cl)(Cl)Cl (configuration not stated) | 1834 | 0 | -1 | 1751 | 1572 | 0 | · | · | ·
COCc1cc(C)nc2sc3c(=O)oc(C)nc3c12 | · | 20* | 3 | · | 1809 | 13 | 7 | 2 | 1
NC1=Nc2cccc3cccc1c23 | 2026 | -2 | 11 | 1406 | 1771 | 6 | · | · | ·
COc1ccc(C2=C(SC)CC2=NC(C)(C)C)cc1 | 1682 | 2 | 2 | 1547 | 1566 | 2 | · | · | ·
CCOC(=O)c1c(NC(=O)CSc2nnc(Cc3ccccc3)o2)sc(C(C)=O)c1C | · | 16 | 44* | · | 2328* | 36* | 20 | 13 | 15
COC(=O)c1c(NC(=S)Nc2ccccc2Cl)sc(C)c1C | · | 22* | 38* | · | 2012* | 31* | 31* | 24* | 19
CN(CCCNC(=O)CSc1cc(=O)n(C)c2cc(Cl)ccc12)Cc1ccccc1 | 3308* | 64* | 33* | 2993* | 2902* | 20 | 39* | 27* | 27*
Cc1cccc2cc(CN(Cc3ccc(F)cc3)Cc3nnnn3C3CCCC3)c(=O)[nH]c12 | · | 10 | 62* | · | 4917* | 112* | 1 | 1 | 1
CCCCOC(=O)CCNc1n[nH]c(=O)[nH]c1=O | 1708 | 1 | -4 | 1615 | 1395 | -1 | · | · | ·
COc1ccc(-c2csc3[nH]c(=S)n(-c4ccccc4)c(=O)c23)cc1OC | 2467* | 18 | 16 | 2099* | 2183* | 25* | 20 | 13 | 14
COc1ccc(N)cc1-n1cnnn1 | 1832 | 12 | 7 | 1473 | 1430 | -3 | · | · | ·
COc1cc(C(=O)Nc2nnc(-c3sccc3C)s2)cc(OC)c1OC | · | 29* | 15 | · | 1729 | 24* | 55* | 43* | 37*
O=C(O)c1ccccc1NS(=O)(=O)c1ccccc1C(F)(F)F | · | 2 | 3 | · | 1535 | 1 | · | · | ·
O=C(CSc1ncccn1)NCc1cccc(Cl)c1 | 1739 | 5 | 2 | 1572 | 1695 | 4 | · | · | ·
O=C(Nc1nc(-c2cccs2)c(C(=O)C(F)(F)F)s1)c1ccco1 | 3540* | 41* | 37* | 3363* | 3022* | 61* | 37* | 22* | 25*
CCOc1cccc(C2C(C(=O)c3ccc(C)o3)=C(O)C(=O)N2c2nccs2)c1 (configuration not stated) | · | 22* | 22 | · | 2000* | 27* | 13 | 8 | 8
O=C(c1ccco1)N1N=C(c2ccc(Br)cc2)CC1(O)C(F)(F)F (configuration not stated) | 2287 | 23* | 13 | 1800 | 2022* | 15 | 15 | 14 | 13
CCn1c(=O)cc(SCC(=O)N2CCN(c3ccccc3F)CC2)c2ccccc21 | · | 30* | 34* | · | 2381* | 42* | 36* | 23* | 24*
CCOC(=O)c1c(NC(=O)COc2ncnc3ccccc23)sc(C(C)=O)c1C | 2218 | 13 | 11 | 1991 | 1682 | 25* | 16 | 14 | 10
SMILES | SRC1 TRFRET art | PPARg SRC-1 ag | PPARg SRC3 recr | SRC3 TRFRET art | TR-FRET SRC-2 ct | PPARg SRC-2 ag | PPARg SRC2 ag | PPARg SRC1 ag | PPARg SRC3 ag
COC(=O)c1sc(NC(=O)CSc2nnc(C(C)C)n2C)nc1C | · | 19* | 10 | · | 1715 | 14 | 0 | 0 | 0
Nn1c(-c2ccco2)n[nH]c1=S | · | 1 | 0 | · | 1580 | 3 | · | · | ·
Cn1c(C(=O)N2CCN(Cc3ccc4c(c3)OCO4)CC2)cc2c(=O)n(C)c3ccccc3c21 | · | 6 | -1 | · | 1748 | 7 | · | · | ·
O=C(Cn1cnc2cc(Cl)ccc2c1=O)Nc1ccc2c(c1)OCO2 | · | -2 | -2 | · | 1542 | -2 | · | · | ·
CSc1ncccc1C(=O)OCC(=O)NCc1ccc2c(c1)OCO2 | 1773 | -5 | 6 | 1350 | 1551 | -2 | · | · | ·
CCOc1ccc(NC(=S)C(C#N)=C2N(C)c3ccccc3N2C)cc1 | 1817 | 23* | 0 | 1702 | 1563 | 18 | 0 | -1 | 3
CCOC(=O)c1nc(-c2ccc(OC)c(OC)c2)no1 | 1633 | 4 | 1 | 1475 | 1521 | 6 | · | · | ·
Cc1ccc(-n2c(O)c(C=Nc3ccccc3-c3n[nH]c(=S)[nH]c3=O)c3ccccc3c2=O)cc1C | 2325* | 24* | 23* | 2203* | 2174* | 24* | 44* | 33* | 28*
COc1ccc(NC(=O)c2cccnc2SC)cc1S(=O)(=O)N1CCCCC1 | 1779 | -4 | -8 | 1626 | 1428 | -3 | · | · | ·
COc1ccc(Cl)cc1N(CC(=O)NC(C)(C)C)S(=O)(=O)c1ccc(C)c([N+](=O)[O-])c1 | 2002 | -3 | 6 | 1442 | 1680 | 7 | · | · | ·
O=C(Nc1ccncc1)c1cn(-c2ccccc2)nc1-c1cccs1 | · | 2 | -4 | · | 1391 | 3 | · | · | ·
CCOC(=O)c1c(-c2cccs2)csc1NC(=O)CCCC(=O)O | · | 13 | 19 | · | 2153* | 25* | 25* | 19 | 19
Cc1cc(N2C(=O)C(O)=C(C(=O)c3ccc(C)o3)C2c2cccs2)no1 (configuration not stated) | · | 35* | 45* | · | 2253* | 37* | 19 | 13 | 13
CCOC(=O)c1c(OCCO)nn(-c2ccccc2)c1N | 2013 | 12 | 4 | 1521 | 1683 | -4 | · | · | ·
